# Compound activity from PubChem BioAssay.
# Compounds with a hit are over-represented: about 7.4% of the library has one in this group of screens.
# NPC1 prom act: NPC1 promoter activation. Huh7 NPC1 promoter luciferase reporter, 24 h. Potency, µM (doses to about 9.22 µM), actives largely listed as activators. 2.4% of 320,000 active; further: nearly all actives have a fitted effect of over 60% in size
#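 Cells: Huh7 expressing luciferase under the NPC1 promoter, 1500/well. Seeded 2 h, compound added, incubated 24 h at 37 °C. Luciferase reagent, 10 min ambient, then luminescence.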
# FLuc counter: inhibits or activates purified firefly luciferase, miR-21 counter-screen. P08659. purified FLuc, Km substrates, luminescence inhibition. Potency, µM (doses to about 57.5 µM), hits mostly inhibitors. 6.9% of 360,000 active. AID 588342; further: nearly all actives have a fitted effect of over 55% in size
# Target sequence (P08659 whole entry, looked up): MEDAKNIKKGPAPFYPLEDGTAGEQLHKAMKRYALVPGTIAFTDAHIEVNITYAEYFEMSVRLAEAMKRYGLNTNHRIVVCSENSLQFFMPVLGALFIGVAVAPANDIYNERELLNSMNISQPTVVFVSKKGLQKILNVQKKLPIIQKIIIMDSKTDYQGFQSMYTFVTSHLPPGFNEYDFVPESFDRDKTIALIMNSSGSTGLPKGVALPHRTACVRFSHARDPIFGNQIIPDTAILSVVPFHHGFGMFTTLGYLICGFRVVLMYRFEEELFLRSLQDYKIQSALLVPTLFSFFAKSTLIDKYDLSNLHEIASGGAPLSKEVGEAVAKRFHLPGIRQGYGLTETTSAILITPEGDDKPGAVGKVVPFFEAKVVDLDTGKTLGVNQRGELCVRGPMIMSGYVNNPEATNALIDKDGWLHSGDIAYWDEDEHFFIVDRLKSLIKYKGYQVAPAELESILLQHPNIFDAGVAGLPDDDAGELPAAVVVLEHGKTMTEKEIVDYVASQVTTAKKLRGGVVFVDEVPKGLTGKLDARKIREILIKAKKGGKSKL
#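 Biochemical qHTS of compounds, final roughly 60 µM downward over six points, against 10 nM purified firefly luciferase using Km concentrations of substrates (10 uM D-luciferin, 10 uM ATP) in Tris acetate pH 7.5 buffer; luminescence output.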
# SMN2 splice up: enhancers of SMN2 splice variant expression. HEK293 SMN2-luciferase splicing reporter, luminescence, 30-36 h. Potency, µM (top dose mostly 46.1 µM), usual class: activators. 2.8% of 210,000 active. AID 1458; further: nearly all actives have a fitted effect of over 55% in size
#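 qHTS luciferase splicing reporter: luminescence rises when SMN2 exon 7 is included in transfected HEK293 cells. Compound exposure lasted 30-36 h at 37C, with 4.5 mM final sodium butyrate as control, followed by a ONE-Glo read.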
# Rab9 prom act: Rab9 promoter activation; Potency, µM (highest dose often 9.22 µM), actives largely listed as activators; Huh7 Rab9 promoter-luciferase reporter, luminescence, 24 h; 2.8% of 320,000 active; AID 485297; further: nearly all actives have a fitted effect of over 60% in size
#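 Cell-based reporter: Huh7 stable for Rab9 promoter-driven luciferase, plated in reduced-serum medium with 10% FBS at 1500 cells/well, compound-treated 24 h at 37 °C, luminescence read after 10 min reagent.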
# ELG1 genotoxic: genotoxicity induction in ELG1-luciferase HEK293T cells | Potency, µM (doses to about 46 µM), most hits filed as activators | 1.3% of 330,000 active | HEK293T ELG1-luciferase reporter, luminescence, 16 h; further: nearly all actives have a fitted effect of over 60% in size
#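 Reporter readout depends on ELG1 protein level, which increases with genetic stress. After 16 hr compound exposure at 37 °C, luciferase activity was quantified using ONE-Glo.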
# Hits are given with their value; - = inactive; ? = inconclusive; . = no result given; [ ] = remark or other dose. The call rests on the fitted dose curve; in most records, active means well fitted curve in the direction sought with a large enough effect; inconclusive means small, poorly fitted or top-dose-only effect, or another doubt; inactive means no such curve, though single readings can be large; an effect the other way counts as inactive or inconclusive.
SMILES,NPC1 prom act,FLuc counter,SMN2 splice up,Rab9 prom act,ELG1 genotoxic
CCCCOc1ccc(S(=O)(=O)Nc2ccc(-c3ccc(N4CCCCCC4)nn3)cc2)cc1,.,-,.,.,.
COc1cc(/C=C/c2nc3ccccc3c(=O)[nH]2)cc(Br)c1O,-,-,.,-,-
O=C(O)CSCC(=O)Nc1ccc(C2CCCCC2)cc1,.,12µM,-,.,.
CC(=O)Nc1ccc(NC(=S)NC(=O)C2CC2)cc1,-,-,.,-,?
COc1ccc(S(=O)(=O)N(CC(=O)NCCSc2ccc(C)cc2)c2ccc(C)cc2)cc1,.,-,-,.,.
C=C(Br)CN1[C@@H](Cc2ccccc2)[C@H](O)[C@@]23C=C[C@@H](C[C@@H]2S1(=O)=O)O3,.,.,.,.,-
CCOc1ccc2nc(N3C(=O)/C(=C/c4ccccc4)NC3=S)sc2c1,?,6.01µM,.,?,?
COc1ccc2c(Cl)c(C(=O)N/N=C3\CCCC(=O)C3)sc2c1,-,17µM,?,?,-
CCCNC(=O)COC(=O)c1cc(-c2ccc(OC)cc2)nc2ccccc12,-,?,-,-,-
CCN1CCN(C(=O)CCc2nnc(CCCCc3ccccc3)o2)[C@@H](C)C1=O,-,-,.,-,-
CC(C)c1ccc(/C=C2\SC(=S)N(CC(=O)NCCCN3CCOCC3)C2=O)cc1,-,1.3µM,.,-,?
Cc1ccccc1N=CC1=C(O)c2ccccc2C1=O,?,0.135µM,8.91µM,0.251µM,?
Cc1ccc(C(=O)NCCCc2ccccc2)s1,4µM,21µM,13µM,?,?
Cc1ccc(C(=O)Nc2cccc(C(F)(F)F)c2)cc1NC(=O)c1[nH]cnc1C(N)=O,.,.,.,.,-
Clc1c(CSc2nc3ccccc3o2)nc2ccccn12,1.58µM,1.9µM,14.1µM,2µM,2.59µM
O=C(NCCc1ccc(F)cc1)c1ccc(Cl)c(S(=O)(=O)N2CCOCC2)c1,-,.,.,-,-
COC(=O)C1CCCCN1C(=O)CCc1nnc(CCc2c[nH]c3ccccc23)o1 (stereo not given),-,-,.,-,-
CCOC(=O)C1(Cc2cccc(OC)c2)CCCN(C(=O)c2ccc(OC)o2)C1 (stereo not given),?,12µM,.,2.5µM,?
COc1ccc(C(=O)CCC(=O)N2CCN(c3cc(C)ccc3C)CC2)cc1,-,-,.,-,-
COc1ccc(Nc2c(-c3ccc(C)o3)nc3cc(C)ccn23)cc1,.,17µM,-,.,.
CN(Cc1nc(-c2ccccn2)no1)S(=O)(=O)c1ccc(Br)cc1,-,-,-,-,-
O=C(Nc1ccc2c(c1)OCO2)c1ccc(CO)cc1,3.2µM,9.5µM,.,2.8µM,?
O=C1OCC2OC(O)C(O)C(O)C2OC(=O)c2cc(O)c(O)c(O)c2-c2c(O)c(O)c3oc(=O)c4c(c(O)c(O)c5oc(=O)c2c3c54)-c2c1cc(O)c(O)c2O (stereo not given),-,26.9µM,.,-,-
O=C(CCCc1ccccc1)NCc1cn2ccsc2n1,-,-,-,-,-
Cc1cc(CNC(=O)c2ccc3c(c2)OCO3)c2ccccc2n1,-,-,-,-,-
SMILES,NPC1 prom act,FLuc counter,SMN2 splice up,Rab9 prom act,ELG1 genotoxic
CCCCNC(=O)[C@@](CC)(ONc1ccccc1C(F)(F)F)c1cccc2ccccc12,-,-,.,-,-
COc1ccc2c(c1)c1c(c(=O)n(Cc3ccccc3)c(=O)n1Cc1ccc(C)cc1)n2C,.,-,.,.,.
Cc1cc(C(=O)Cn2nnc3ccccc3c2=O)c(C)n1-c1c(C)n(C)n(-c2ccccc2)c1=O,-,-,-,-,-
C=CCSc1cc(C)nc2c(-c3ccccc3)c(C)nn12,-,12µM,.,-,-
O=C(NCc1ccc(Cl)cc1)c1cccc2c1C(=O)N(CC1CCCO1)C2 (stereo not given),-,-,.,-,-
CC1=CC(C)=Nc2ccccc2N1,-,16.9µM,-,-,16.4µM
Cc1ccc(-c2noc(CN3CCOCC3)n2)cc1,3.2µM,17µM,?,2.8µM,?
COC(=O)c1ccc(OCc2cc(=O)n3ccsc3n2)cc1,?,?,14µM,?,-
CC(=O)c1ccc(N2CCN(C(=O)C3CCN(S(=O)(=O)c4ccc(Br)s4)CC3)CC2)cc1,.,-,-,.,.
O=C(Nc1cccc(-c2cnc3ccccc3n2)c1)c1ccccc1,-,-,-,-,-
COC(=O)c1c(NC(=O)CCCOc2ccc(C)cc2)sc2c1C(C(=O)OC)CC2 (stereo not given),.,?,-,.,.
Cc1ncc(CO)c(/C=N/NC(=S)Nc2ccc(C(C)C)cc2)c1O,-,13µM,.,-,-
Cc1ccc(S(=O)(=O)c2cn(Cc3ccccc3)c3cc(N4CCOCC4)c(F)cc3c2=O)cc1,.,-,.,.,.
Cc1ccc(-c2nn(-c3ccccc3)cc2C(=O)NCCCN2CCOCC2)cc1,-,?,.,-,-
O=c1/c(=C/c2ccc(O)cc2)sc2n1CCCN=2,-,9.53µM,.,2.82µM,?
O=C(Nc1ccc(N2CCCC2)cc1)c1cc2ccccc2o1,3.5µM,3µM,.,2µM,?
Cc1ccc(-c2nnc(NC(=O)C3=COCCO3)o2)c(C)c1,-,15.1µM,.,-,-
O=c1oc2ccc(Br)cc2cc1-c1nc(-c2ccccc2)no1,.,-,-,.,.
Cc1ccsc1/C=C\C1=NCCCN1C,.,.,-,.,.
Cc1ccc2c(CN3CCN(Cc4ccccc4Cl)CC3)cc(=O)oc2c1,.,-,-,.,.
Cn1c(=S)oc2ccccc21,-,-,.,-,-
O=C(C[n+]1cn(C(F)F)c2ccccc21)c1ccc(OC(F)F)cc1,?,?,?,?,16µM
CS(=O)(=O)N1CCC2(CC1)CN(c1ccccn1)C2,.,.,-,.,.
C=CCOc1c(CNc2ccc(C(=O)O)cc2)cccc1OCC,?,21µM,?,?,-
C/C(=N/NC(=O)c1ccc2nc[nH]c2c1)c1cccs1,2µM,11µM,11µM,1.4µM,?
SMILES,NPC1 prom act,FLuc counter,SMN2 splice up,Rab9 prom act,ELG1 genotoxic
CCCc1ccc(OCc2nc(-c3ccc(NC(=O)c4ccco4)cc3)no2)cc1,2.5µM,13µM,-,?,16µM
COc1ccccc1Nc1nc2ccccc2n1C,?,15µM,11µM,2.8µM,?
CCOc1ccc(C(=O)Nc2ccc(S(=O)(=O)N3CCCCC3c3cccnc3)cc2)cc1 (stereo not given),.,-,.,.,.
CCOc1ccc(/C=C2\CCC(C3CCCC3)C2=O)cc1OC (stereo not given),-,?,.,-,-
C/C(=N\OC(=O)c1ccc(F)cc1)c1nccs1,-,0.675µM,-,-,-
CCn1c(SCC(=O)Nc2ccc3c(c2)OCCO3)nnc1-c1cccnc1,-,24µM,.,-,-
CC(C)C(=O)Nc1cccc(C(=O)Nc2nnc(C(F)(F)F)s2)c1,.,17µM,-,.,.
O=C(COc1ccc2ccccc2c1)Nc1nc2ccccc2[nH]1,-,-,-,-,-
O=C(NCCC1=CCCCC1)c1cc(-c2ccccn2)nc2ccccc12,-,-,-,-,-
CCN(CC)S(=O)(=O)c1ccc(N2CCN(C)CC2)c(NC(=O)Nc2ccc(C)cc2)c1,-,-,.,-,-
COC(=O)c1ccc(/C=C/c2ccc3cccc(OC(C)=O)c3n2)cc1,4µM,3.8µM,16µM,3.5µM,?
C/C(=N\NC(=O)COc1ccc(C(C)(C)C)cc1)c1cc2ccccc2o1,2.8µM,0.3µM,18µM,3.5µM,-
CN(C)c1ccc(-c2n[nH]c(=S)n2-c2ccccc2)cc1,-,-,-,-,-
CCCCc1nc2c(c3c1C[C@H](C)OC3)CN(C(=O)N[C@@H](C)c1ccccc1)CC2,.,.,-[9.22 µM],.,.
CCC(=O)Nc1cccc(-c2nc3ccccc3c(=O)o2)c1,-,?,-,-,-
